By AC50 is commonly meant the concentration giving half of the maximal activity seen.

Each structure is given as a SMILES string. Active and inactive are the calls of the source. Rule for the calls: active = hit-call score of the fitted dose curve at least 0.9, where 1 is the maximum; inactive = score below 0.9.

The assay is described as follows: ATG_VDRE_CIS: Attagene CIS-FACTORIAL HepG2 Assay for human Vitamin D Receptor Element (VDRE) (AID 2282968). The conditions noted are these: HepG2 VDRE cis-reporter transcription, actives raise or lower the signal. The method, boiled down: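 Steps: transfect HepG2 with multiple reporter transcription units; dose chemicals 24 h; isolate RNA; RT-PCR; label with 6-FAM primer extension; HpaI digest; capillary electrophoresis. Curves fitted both directions against DMSO.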
Turning to `O=c1cc(-c2ccccc2)oc2ccc3ccccc3c12`, the call was inactive. `O=C(Nc1ccc(Cl)c(Cl)c1)c1cc(Cl)cc(Cl)c1O`: the AC50 is 2.27 µM (active).

On to `c1ccc2c(c1)CCC2`, for which the result was inactive. With `O=C1Cc2ccccc2N1c1c(Cl)cccc1Cl`, the AC50 is 1.4 µM (active).

For `Clc1ccc(Nc2nnc(Cc3ccncc3)c3ccccc23)cc1`, the half-maximal activity concentration (AC50) was 7.35 µM (active). Regarding `Brc1cc(Br)c(Oc2c(Br)cc(Br)c(Br)c2Br)cc1Br`, the molecule was called inactive. For the molecule `C=CC(=O)OCCC(F)(F)C(F)(F)C(F)(F)C(F)(F)C(F)(F)C(F)(F)F`, the result was inactive. Still for that read-out and setting: next, `O=C(C=C(O)C(F)(F)F)C(F)(F)F`: “inactive”. As to `Nc1cc(Cl)c(-c2cc(Cl)c(N)cc2Cl)cc1Cl`, the concentration at half-maximal activity (AC50) is 2.96 µM (active).

As for `CCC(=O)C=Cc1ccc(OC)cc1`, the AC50 is 65.6 µM (active). As to `COC(O)c1ccccc1` (stereo not drawn), the result was inactive.

As for `CC1CCC(C(=O)O)CC1` (stereo not drawn), the molecule was classed as inactive. Take `CC1CNCC(C)O1` (stereo not drawn): the call was inactive.

Regarding `Cc1ccc(N=Nc2c(O)ccc3ccccc23)c(C)c1`, the AC50 was 2.55 µM (active). As for `Nc1ccc(O)c(C(=O)O)c1`, the molecule was called inactive. Same read-out and setting: next, `Cc1[nH]nc2c1N=C(c1ccccc1Cl)c1cc([N+](=O)[O-])ccc1N2`: “inactive”; `O=C(O)C(=O)O`: “inactive”. For the molecule `CCc1cccc(CC)c1N(COC)C(=O)CS(=O)(=O)O`, the concentration at half-maximal activity (AC50) is 5.6 µM (active). Take `Clc1ccc2c(Cl)ccnc2c1`: the molecule was called inactive. With `COC1=CC(=O)C[C@@H](C)[C@]12Oc1c(Cl)c(OC)cc(OC)c1C2=O`, the call was inactive. Same read-out and setting: the entry for `O=C(Nc1cccc([N+](=O)[O-])c1)c1cc2ccccc2cc1O` is “inactive”. With `CCc1cccc(CC)c1NC(=O)C(=O)O`, the result was inactive. Still for that read-out and setting: next, `O=CC(F)(F)C(F)(F)C(F)(F)F`: “inactive”; `CCCCCCc1ccc(N)cc1`: “inactive”; `COc1cccc(O)c1`: “inactive”. On the same count and under the same terms, next, `FC(F)(F)C1(F)C(F)(F)C(F)(F)C(F)(F)C1(F)F`: “inactive”.

Consider `C=CC(=O)OCCC(F)(F)C(F)(F)C(F)(F)C(F)(F)C(F)(F)C(F)(F)C(F)(F)C(F)(F)F`, for which the molecule was classed as inactive. The same measure, in the same setting: the entry for `CCCCCc1ccc(O)cc1` is “inactive”; for `O=C1OC(=O)c2cc(-c3ccc4c(c3)C(=O)OC4=O)ccc21` it is “inactive”; for `FC(F)(F)C(F)(F)C(F)(F)C(F)(F)I` it is “inactive”.

`OCCN1CN(CCO)CN(CCO)C1`: the call was inactive.

`Oc1c(Cl)cc(Cl)cc1Sc1cc(Cl)cc(Cl)c1O`: the AC50 was 3.4 µM (active). Turning to `COc1cc([N+](=O)[O-])ccc1N`, the molecule was called inactive. Regarding `CC(C)(c1ccc(Oc2ccc(N)cc2)cc1)c1ccc(Oc2ccc(N)cc2)cc1`, the AC50 was 3.6 µM (active). For the molecule `CCCC=O`, the result was inactive. In the case of `CCCCCCCCC(C)=O`, the molecule was classed as inactive. Regarding `NC(C(F)(F)F)C(F)(F)F`, the outcome was inactive. For the molecule `Cc1ccc(C)c(S(=O)(=O)O)c1`, the call was inactive.

The values are drawn from PubChem BioAssay (EPA / NIEHS).
